Source: PubChem BioAssay (Tox21)
“And” between values parts separate entries of the source, which are not always exact repeats. Equal values may be shown once. Records with an inconclusive call do not appear. Entries that show only a call come without a potency. Some structures have more than one record in an assay (separate samples or runs), and their calls can disagree. The source made the active and inactive calls. Unless noted, the call rests on the fitted dose curve; in most records, active means well fitted curve in the direction sought with a large enough effect in the repeat runs; inconclusive means weak or mixed curves; inactive means no such curve, though single readings can be large; an effect the other way counts as inactive or inconclusive.

Tests used:
[1] = qHTS assay for small molecule agonists of the p53 signaling pathway (AID 651631; calls by dose curve; further: nearly all actives have a fitted effect of over 15% in size; further: potency means the concentration at half of the fitted maximal effect)
How it was run: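 Fluorescence intensity from cleaved LiveBLAzer B/G substrate (2 h, room temperature) served as the signal. Beforehand, HCT-116 reporter cells bearing p53 response elements were treated 16 h at 37 °C with DMSO-dissolved compounds.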

[2] = qHTS assay for small molecules that induce genotoxicity in human embryonic kidney cells expressing luciferase-tagged ATAD5 (AID 651632); further: nearly all actives have a fitted effect of over 15% in size
How it was run: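 Genotoxicity read-out via ATAD5-luciferase: HEK293T cells, 16 hr compound incubation at 37C, Amplite detection.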

[3] = qHTS assay for small molecule agonists of the p53 signaling pathway - cell viability (AID 651633; calls by dose curve; further: nearly all actives have a fitted effect of over 30% in size; further: potency means the concentration at half of the fitted maximal effect)
How it was run: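 p53RE-bla cells were treated with compound for 16 hours at 37 C. Cytotoxicity was then measured as CellTiter-Glo luminescence after 30 min at room temperature.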

[4] = qHTS assay for small molecules that induce genotoxicity in human embryonic kidney cells expressing luciferase-tagged ATAD5 - cell viability (AID 651634; calls by dose curve; further: nearly all actives have a fitted effect of over 25% in size; further: potency means the concentration at half of the fitted maximal effect)
How it was run: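 Live-cell protease activity (CellTiter-Fluor, fluorescence) indicates viability. HEK293T cells with luciferase-tagged ATAD5; 15.5 hr compound treatment at 37C.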

[5] = qHTS assay for small molecule disruptors of the mitochondrial membrane potential - cell viability (AID 720634; calls by dose curve; further: nearly all actives have a fitted effect of over 20% in size; further: potency means the concentration at half of the fitted maximal effect)
How it was run: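 Human hepatoma HepG2 cells were treated for 1 hr with test chemicals, then given m-MPI dye and CellTiter-Glo. Cell viability reflects luminescence proportional to cellular ATP.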

[6] = qHTS assay for small molecule disruptors of the mitochondrial membrane potential (AID 720635); further: potency means the concentration at half of the fitted maximal effect
How it was run: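 HepG2 cells exposed to compound 1 hr at 37C, then Mito-MPS dye 30 min. Ratio read of aggregate (540/590 nm) versus monomer (490/535 nm) fluorescence.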

[7] = qHTS assay to test for compound auto fluorescence at 590 nm (red) in HepG2 cells (AID 720674)
How it was run: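 Seeding: 2,000 HepG2 cells/well, MEM/10% FBS, overnight 37 C. Dosing: compound vs DMSO. Incubation: 1 hr, 37 C, 5% CO2. Read: fluorescence 540 ex/590 em, Rose Bengal sodium as red reference.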

[8] = qHTS assay to test for compound auto fluorescence at 535 nm (green) in HepG2 cells (AID 720675)
[9] = qHTS assay to test for compound auto fluorescence at 460 nm (blue) in HEK293 cells (AID 720678)
How it was run: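 Measured: blue fluorescence (Ex 405/Em 460 nm) of compound-treated HEK293 cells, incubated overnight at 37C with 5% CO2 and scaled to triamterene equivalents.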

[10] = qHTS assay to test for compound auto fluorescence at 590 nm (red) in HEK293 cells (AID 720679)
How it was run: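 Using HEK293 cells at 2,000 per well, the screen added 23 nL of each compound after cell attachment and incubated overnight (37C, 5% CO2). The plate reader then captured red-label fluorescence, Ex/Em 540/590nm.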

[11] = qHTS assay to test for compound auto fluorescence at 535 nm (green) in HEK293 cells (AID 720680)
[12] = qHTS assay to test for compound auto fluorescence at 460 nm (blue) in HEK293 cell free culture (AID 720681)
How it was run: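 Compounds were added to cell-free DMEM with 10% FBS and fluorescence read directly. The blue channel used 405 nm excitation and 460 nm emission, with triamterene as the reference fluorophore.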

[13] = qHTS assay to test for compound auto fluorescence at 535 nm (green) in HEK293 cell free culture (AID 720682)
How it was run: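 Intrinsic compound fluorescence is measured in culture medium containing 10% FBS, with excitation at 485 nm and detection at 535 nm, referenced to fluorescein.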

[14] = qHTS assay to test for compound auto fluorescence at 590 nm (red) in HEK293 cell free culture (AID 720683)
How it was run: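 Cell-free wells of DMEM with 10% FBS received compound, and intrinsic fluorescence was read at excitation/emission 540/590 nm. Values expressed as equivalence to Rose Bengal sodium.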

[15] = qHTS assay to test for compound auto fluorescence at 590 nm (red) in HepG2 cell free culture (AID 720684)
How it was run: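 Compound was pinned into wells holding MEM with 10% FBS and no cells, and red fluorescence was read at Ex/Em 540/590 nm. Signal is expressed as auto fluorescence equivalency relative to Rose Bengal sodium.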

[16] = qHTS assay to test for compound auto fluorescence at 460 nm (blue) in HepG2 cell free culture (AID 720685)
How it was run: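 Compound (23 nL) or DMSO pinned into cell-free MEM with 10% FBS; blue fluorescence read at 405/460 nm excitation/emission, expressed as auto-fluorescence equivalency to triamterene.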

[17] = qHTS assay to test for compound auto fluorescence at 535 nm (green) in HepG2 cell free culture (AID 720686)
[18] = qHTS assay to test for compound auto fluorescence at 460 nm (blue) in HepG2 cells (AID 720687)
How it was run: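 HepG2 cells in MEM with 10% FBS, attached overnight at 37 C, were exposed to compound or DMSO for 1 hr at 37 C, 5% CO2. Blue fluorescence was read at 405/460 nm, with triamterene as reference fluorophore.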

[19] = qHTS assay to identify small molecule antagonists of the glucocorticoid receptor (GR) signaling pathway - cell viability counter screen (AID 720693); further: nearly all actives have a fitted effect of over 55% in size; further: potency means the concentration at half of the fitted maximal effect
[20] = molecular target: Glucocorticoid receptor (Homo sapiens) (UniProt P04150); assay: qHTS assay to identify small molecule agonists of the glucocorticoid receptor (GR) signaling pathway (AID 720691; active means well fitted activation curve with a large enough effect in the signal ratio in the repeat runs, not every such curve was filed as active; the % refers to the signal ratio)
Chain of Glucocorticoid receptor (Homo sapiens) (P04150 whole entry, looked up): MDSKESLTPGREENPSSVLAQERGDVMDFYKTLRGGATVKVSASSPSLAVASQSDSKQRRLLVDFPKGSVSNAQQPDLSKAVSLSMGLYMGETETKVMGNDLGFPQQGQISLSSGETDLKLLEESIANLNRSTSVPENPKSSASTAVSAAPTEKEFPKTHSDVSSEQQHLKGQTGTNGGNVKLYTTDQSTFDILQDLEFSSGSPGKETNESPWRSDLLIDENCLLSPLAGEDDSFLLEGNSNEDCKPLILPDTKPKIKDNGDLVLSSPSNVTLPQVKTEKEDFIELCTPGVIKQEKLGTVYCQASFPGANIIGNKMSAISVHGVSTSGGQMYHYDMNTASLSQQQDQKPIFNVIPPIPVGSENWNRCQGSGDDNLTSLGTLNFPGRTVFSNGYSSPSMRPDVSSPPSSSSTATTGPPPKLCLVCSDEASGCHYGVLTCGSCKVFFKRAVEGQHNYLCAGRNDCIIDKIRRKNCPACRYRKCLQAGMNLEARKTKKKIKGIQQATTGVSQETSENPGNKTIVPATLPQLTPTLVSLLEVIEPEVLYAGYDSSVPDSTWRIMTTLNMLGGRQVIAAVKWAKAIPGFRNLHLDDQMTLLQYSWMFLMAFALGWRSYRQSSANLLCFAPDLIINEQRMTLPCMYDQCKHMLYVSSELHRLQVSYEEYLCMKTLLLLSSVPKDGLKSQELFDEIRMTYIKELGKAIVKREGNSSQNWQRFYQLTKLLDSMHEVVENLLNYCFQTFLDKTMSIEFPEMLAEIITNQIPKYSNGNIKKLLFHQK
How it was run: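 Beta-lactamase reporter activity, read as fluorescence intensity, was measured in GR-bla HeLa cells exposed to compounds for 18 h at 37 C and then loaded with LiveBLAzer B/G FRET substrate for 2 h at room temperature.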

Structure (SMILES) | Potency [1] | outcome [2] | Potency [3] | Potency [4] | Potency [5] | Potency [6] | outcome [7] | outcome [8] | outcome [9] | outcome [10] | outcome [11] | outcome [12] | outcome [13] | outcome [14] | outcome [15] | outcome [16] | outcome [17] | outcome [18] | Potency [19] | outcome [20]
Cc1cc(-c2ccc(N)c(C)c2)ccc1N | inactive | inactive | inactive | inactive | inactive | inactive | inactive | inactive | inactive | inactive | inactive | inactive | inactive | inactive | inactive | inactive | inactive | inactive | inactive | –
O=C(O)c1nc(Cl)ccc1Cl | inactive | inactive | inactive | inactive | inactive | inactive | inactive | inactive | inactive | inactive | inactive | inactive | inactive | – | inactive | inactive | inactive | inactive | inactive | inactive
COP(=O)(OC)C(O)C(Cl)(Cl)Cl (centres undefined) | inactive | inactive | inactive | inactive | inactive | inactive | inactive | inactive | inactive | inactive | inactive | inactive | inactive | – | inactive | inactive | inactive | inactive | inactive | inactive
CC[N+]1(C)CCCC1 | – | inactive | inactive | inactive | inactive | inactive | inactive | inactive | inactive | inactive | inactive | inactive | inactive | inactive | inactive | inactive | inactive | inactive | inactive | inactive
OCCOc1ccccc1 | inactive | inactive | inactive | inactive | inactive | inactive | inactive | inactive | inactive | inactive | inactive | inactive | inactive | inactive | inactive | inactive | inactive | inactive | inactive | inactive
C[C@]12CCC(=O)C=C1CC[C@@H]1[C@@H]2CC[C@]2(C)C(=O)CC[C@@H]12 | inactive | inactive | inactive | inactive | inactive | inactive | inactive | inactive | inactive | inactive | inactive | inactive | inactive | inactive | inactive | inactive | inactive | inactive | inactive | –
Nc1ccc(-c2ccc(N)c(Cl)c2)cc1Cl | 9.74 µM (active) and 12.8 µM (active) and 21.7 µM (active) | inactive | 54.8 µM (active) and inactive | 54.8 µM (active) and 57 µM (active) and 54.5 µM (active) | 27.4 µM (active) and 50.8 µM (active) and 34.4 µM (active) | 5.48 µM (active) and 16.1 µM (active) and 8.63 µM (active) | inactive | inactive | inactive | inactive | inactive | inactive | inactive | – | inactive | inactive | inactive | inactive | inactive | –
CC(=O)[O][Hg][c]1ccccc1 | 596 nM (active) and 762 nM (active) and 1.22 µM (active) | inactive | 473 nM (active) and 382 nM (active) and 386 nM (active) | 1.68 µM (active) and 606 nM (active) and 1.37 µM (active) | 5.31 µM (active) and 1.21 µM (active) and 2.43 µM (active) | 4.73 µM (active) and 1.08 µM (active) and 1.93 µM (active) | inactive | inactive | inactive | inactive | inactive | inactive | inactive | – | inactive | inactive | inactive | inactive | 952 nM (active) and 485 nM (active) and 436 nM (active) | –
CCCC[n+]1ccccc1 | – | inactive | inactive | inactive | inactive | inactive | inactive | inactive | inactive | inactive | inactive | inactive | inactive | inactive | inactive | inactive | inactive | inactive | inactive | –
CNC | inactive | – | inactive | – | inactive | inactive | inactive | inactive | inactive | inactive | inactive | inactive | inactive | – | inactive | inactive | inactive | inactive | inactive | inactive
O=P1(N(CCCl)CCCl)NCCCO1 (centres undefined) | inactive | inactive | inactive | inactive | inactive | inactive | inactive | inactive | inactive | inactive | inactive | inactive | inactive | – | inactive | inactive | inactive | inactive | inactive | inactive
Oc1ccccc1-c1ccccc1 | inactive | inactive | inactive | inactive | inactive | 21.7 µM (active) [middle of 4 runs] | inactive | inactive | inactive | inactive | inactive | inactive | inactive | inactive | inactive | inactive | inactive | inactive | inactive | –
